# Results filed as inconclusive are left out. Values without a mark were called inactive. Activity calls are given as the source filed them. Calls follow the shape of the dose curve; as a rule, active = well fitted cell-killing curve with a large enough effect; inconclusive = small, poorly fitted or top-dose-only effect; inactive = flat fitted curve, though single readings scatter.
# Assay: qHTS of pediatric cancer cell lines to identify multiple opportunities for drug repurposing: Primary screen for Rh18 cells (AID 1347102); also: nearly all actives have a fitted effect of over 65% in size
# Conditions: Rh18 rhabdomyosarcoma viability, CellTiter-Glo luminescence, 48 h; series mostly up to 46 µM; activity change, negative = cytotoxic: at the top concentration
# From the text: Drug repurposing or repositioning has been offered as a strategy for drug development in oncology programs. This approach has special potential for childhood cancers and other rare or orphan diseases, where the expected return on new drug development has been a disincentive to pharmaceuticals.
# In this project we exploit the poly-pharmacology of drugs to discover new indications via phenotypic screening of a panel of 19 well-characterized cell lines derived from solid tumors seen in children and adolescents. The goal is to identify approved drugs with previously unrecognized anticancer properties that has the potential to reveal new mechanisms and biological processes involved in carcinogenesis or drug resistance. We employed a titration-based paradigm (quantitative high-throughput screening or qHTS), where all compounds were tested at multiple concentrations for their effect on cell viability. Concentration-response curves (CRCs) were derived directly from the primary screen, and both potency and efficacy values were used to identify compounds with robust bioactivity profiles. We screened the NIH Chemical Genomics Center (NCGC) Pharmaceutical Collection (NPC) and Mechanism Interrogation Plate (MIPE) small molecule collections of approved and investigational compounds against these cell lines; and measured metabolically active cells after 48 hours of compound treatment as a proxy for cell viability.
# Assay Submitter: Nathalia J. Martinez, National Center for Advancing Translational Sciences, National Institutes of Health, Rockville, MD, USA; email: natalia.martinez@nih.gov
# [1] Shen, M et al. Quantitative high-throughput phenotypic screening of pediatric cancer cell lines identifies multiple opportunities for drug repurposing. Oncotarget 2017 Dec 19;9(4):4758-4772. PMID 29435139.
# The cells were obtained from University of North Carolina (UNC), Pediatric Preclinical Testing Program (PPT), and Coriell Institute (CI).
# qHTS cell viability assay:
# Cells were assayed in growth media at a density of 500-1,000 cells/well. Five microliters of cells were dispensed into 1,536-well, white, solid-bottom, TC-treated plates (Greiner Bio One) using a multidrop dispenser and incubated at 37 degrees C, 5% CO2, under a humidified atmosphere for 5 hours. Twenty-three nanoliters of compounds and controls (neutral control DMSO or positive control bortezomib at final concentration of 2.3 µM) were subsequently transferred by Kalypsys pintool. For primary screens, the MIPE collection was tested at 11-point dilutions (final concentrations range from 0.78 nM to 46 µM) and the NPC collection at 8-point dilutions (final concentrations range from 0.59 nM to 46 µM). Compounds tested in follow-up screens were assayed at 11-point dilutions. Cells were incubated for 48 hours, followed by addition of 3 µL of CellTiter-Glo (Promega). After a 15 min incubation at room temperature, samples were analyzed for luminescence intensity using a ViewLux High-throughput CCD imager equipped with clear filters.
# % is scaled to controls: 0 for no effect and ±100 for the full control effect; potency is read from the fitted curve at half-maximal effect.
SMILES,"activity change, negative = cytotoxic",Potency
CC(C)NNC(=O)c1ccncc1,7.41%,
O=c1[nH]c(=O)n([C@H]2C[C@H](O)[C@@H](CO)O2)cc1Br,3.36%,
CSc1ccc(C(=O)c2[nH]c(=O)[nH]c2C)cc1,2.05%,
COC(=O)[C@H]1[C@H]2C[C@@H]3c4[nH]c5cc(OC)ccc5c4CCN3C[C@H]2C[C@@H](OC(=O)c2cc(OC)c(OC)c(OC)c2)[C@@H]1OC,6.94%,
CN=C(NC#N)NCCSCc1nc[nH]c1C,3.16%,
CCn1cc(C(=O)O)c(=O)c2cc3c(cc21)OCO3,9.32% [at 16.1 µM],
O=C(O)CN(CCOCCOCCN(CC(=O)O)CC(=O)O)CC(=O)O,14.5% [at 0.597 µM],
CN1C(=O)CC[C@H]1c1cccnc1,5.5%,
CCCCOCCOCCOCc1cc2c(cc1CCC)OCO2,,inactive
CCn1nc(C(=O)O)c(=O)c2cc3c(cc21)OCO3,9.72%,
CCCN(CCC)C(=O)C(CCC(=O)O)NC(=O)c1ccccc1 (stereo not given),4.16%,
Brc1c(NC2=NCCN2)ccc2nccnc12,3.18%,
CN1CCN(CC(=O)N2c3ccccc3C(=O)Nc3cccnc32)CC1,9.39% [at 4.84 µM],
CC(C)(C)NCC(O)c1cc(O)cc(O)c1 (stereo not given),9.87%,
CN(C)C(=O)Oc1ccc[n+](C)c1,12%,
CCO/C([O-])=N/c1c[n+](N2CCOCC2)no1,3.65%,
COC(=O)[C@@H](N)Cc1ccc(O)c(O)c1,-12.6%,
C[C@@H](O)[C@H]1C(=O)N2C(C(=O)O)=C(SCCN=CN)C[C@H]12,-0.0707%,
Fc1ccc(C(c2ccc(F)cc2)N2CCN(C/C=C/c3ccccc3)CC2)cc1,-15.6%,
OC(CCN1CCCCC1)(c1ccccc1)C1CCCCC1 (stereo not given),-19.8%,

SMILES,"activity change, negative = cytotoxic",Potency
Nc1c2c(nc3ccccc13)CCCC2O (stereo not given),18.6%,
CNCCC(Oc1ccccc1OC)c1ccccc1 (stereo not given),-4.63%,
COc1ccc(CN(CCN(C)C)c2ccccn2)cc1,2.16%,
COCCOC(=O)C1=C(C)NC(C)=C(C(=O)OC(C)C)C1c1cccc([N+](=O)[O-])c1 (stereo not given),,18.8 µM (active)
CC[N+](C)(C)c1cccc(O)c1,6.19%,
Cc1nnc(SCC2=C(C(=O)O)N3C(=O)[C@@H](NC(=O)Cn4cnnn4)[C@H]3SC2)s1,11.1%,
NC(N)=N/N=C/c1c(Cl)cccc1Cl,-11.2%,
C=CCc1ccccc1OCC(O)CNC(C)C (stereo not given),2.4%,
CCCOc1ccccc1-c1nc2n[nH]nc2c(=O)[nH]1,12.8%,
CCn1ccnc1CC1COc2ccccc2O1 (stereo not given),-0.521%,
NC(N)=NC(=O)Cc1c(Cl)cccc1Cl,3.6%,
O=C(CCNNC(=O)c1ccncc1)NCc1ccccc1,8.01%,
O=C(O)CCCCCCCC(=O)O,-4.03%,
CCN(CC)CCCN(c1ccccc1)C1Cc2ccccc2C1,-21.9%,
Cc1ccc(S(=O)(=O)NC(=O)NN2CCCCCC2)cc1,12.8%,
O=C1CC2(CCCC2)CC(=O)N1CCCCN1CCN(c2ncccn2)CC1,1.65%,
CCCCNc1ccc(C(=O)OCCN(C)C)cc1,9.17%,
CC(=O)[C@@]1(O)CC[C@H]2[C@@H]3CCC4=CC(=O)CC[C@]4(C)[C@H]3CC[C@@]21C,-2.43%,
COCCc1ccc(OCC(O)CNC(C)C)cc1 (stereo not given),17%,
CN/C(=C\[N+](=O)[O-])NCCSCc1ccc(CN(C)C)o1,7.36%,

# Reference: PubChem BioAssay (NCATS)
